{"source": "ChEMBL document CHEMBL3988442", "about": "“University of Dundee, Small-Polar-MMV Screening Library” (2021)", "note": "Among all 48,000 compounds or so, about 13,000 (27%) showed an effect of 50% or more. The list shows a part of the results.", "data": [{"tested_on": "Wolbachia pipientis", "test": "Anti-Wolbachia Cell-Based Screen", "assay_type": "functional", "parameters": "scale not given: in the data most compounds retested in dose-response had high values", "settings": "5 µM", "units": {"Percent Effect": "%"}, "values": [{"smiles": "CCc1nc2c(c(N3CCOCC3)n1)CCN(C(=O)N1CCCC1)CC2", "Percent Effect": -8.543}, {"smiles": "O=C(NCCn1nc(-n2cncn2)ccc1=O)c1ccc(F)cc1F", "Percent Effect": 119.8}, {"smiles": "Cc1cc(S(=O)(=O)N2CCc3ccc(F)cc32)cc(C(=O)O)c1C", "Percent Effect": -1.898}, {"smiles": "O=C(CCc1cscn1)NS(=O)(=O)c1ccc2c(c1)CCC2", "Percent Effect": 0.3885}, {"smiles": "COCc1nn(CC2CC2)c2c1CN(Cc1ccco1)CC2.O=C(O)C(F)(F)F", "Percent Effect": -26.88}, {"smiles": "COCCO[C@H]1CCN(Cc2ccoc2)[C@H]1Cc1cccnc1", "Percent Effect": 85.57}, {"smiles": "Cn1cc(C(=O)Nc2ccc(CC(=O)NCC(F)(F)F)cc2)nn1", "Percent Effect": -7.927}, {"smiles": "CCN(CC)C(=O)CNC(=O)c1c[nH]c2ccc(OC)cc12", "Percent Effect": -4.616}, {"smiles": "CCc1nn(C)c(Cl)c1CN1C[C@H](NC(=O)CCO)[C@@H](C(C)C)C1", "Percent Effect": -7.141}, {"smiles": "O=C(Cn1nc2c(cc1=O)CCCC2)NC(Cc1ccccc1)C(=O)O", "note": "(configuration not stated)", "Percent Effect": 101}, {"smiles": "COCc1noc(CCNC(=O)c2ccc(C3CCCO3)s2)n1", "note": "(configuration not stated)", "Percent Effect": -0.9385}, {"smiles": "COc1ccc(C(=O)N2CCC(Oc3ccccc3)(C(=O)O)CC2)o1", "Percent Effect": -6.202}, {"smiles": "COCCN1CCc2ccc(=O)n(Cc3csc(C)n3)c2CC1.O=C(O)C(F)(F)F.O=C(O)C(F)(F)F", "Percent Effect": -8.44}, {"smiles": "COCCN(C(=O)c1cnccn1)c1nc2c(s1)CCc1c-2cnn1C", "Percent Effect": 99.99}, {"smiles": "CCn1ccnc1CN1CCCN(C(=O)c2cccn2C)CC1", "Percent Effect": 1.946}, {"smiles": "CC(C)NC(=O)[C@H]1C[C@@H]2[C@@H](C1)OCCN2Cc1cccs1.O=C(O)C(F)(F)F", "Percent Effect": -8.796}, {"smiles": "CCN1CCC(NC(=O)N(C)Cc2csc3ccccc23)CC1", "Percent Effect": 1.913}, {"smiles": "CN1CCCc2cc(CNC(=O)c3ccc(NC4CC4)nc3)ccc21", "Percent Effect": -0.6873}, {"smiles": "COCCNC(=O)Nc1cccc(COCCOC(C)C)c1", "Percent Effect": -33.02}, {"smiles": "CCCOC(C)C(=O)NCc1cc2n(n1)CCCN(C1CCCCC1)C2", "note": "(configuration not stated)", "Percent Effect": 111}, {"smiles": "CCCC1CCCN(C(=O)Nc2cccnc2OC)CC1", "note": "(configuration not stated)", "Percent Effect": 9.171}, {"smiles": "Cn1cc(C2(C)CN(Cc3ccc(O)c(Cl)c3)CCO2)cn1", "note": "(configuration not stated)", "Percent Effect": -11.09}, {"smiles": "Cc1ccc(NC(=O)CN2CCOCC2)c(F)c1", "Percent Effect": 133.3}, {"smiles": "O=C(Nc1cc(-c2cccnc2)no1)C1CCC1", "Percent Effect": 9.123}, {"smiles": "CCCN(C(=O)c1cnccn1)c1nc2c(s1)CCc1c-2cnn1C", "Percent Effect": 84.76}, {"smiles": "Cc1ccc(CN2CC[C@H]3C[C@@H](c4nc(C5CC5)cs4)O[C@@H]3C2)o1", "Percent Effect": -2.385}, {"smiles": "CNc1nc(N2C[C@H](NC(=O)CCOC)[C@@H](C3CC3)C2)nc2c1CCC2", "Percent Effect": -18.85}, {"smiles": "Cc1nnc(NC(=O)NCc2ccc(C)n2C)s1", "Percent Effect": 1.794}, {"smiles": "Nc1nc(CN2CCOC(Cn3cncn3)C2)nc2ccccc12", "note": "(configuration not stated)", "Percent Effect": -0.7232}, {"smiles": "CC(C)NC(=O)N1CCC(n2ccc(C(F)(F)F)n2)CC1", "Percent Effect": -15.91}, {"smiles": "Cc1ccnc(NCCNC(=O)CCNC(=O)c2ccccc2F)c1", "Percent Effect": 6.973}, {"smiles": "COCC1CN(c2ccc(C)nn2)Cc2cnn(CC3CCOCC3)c21.O=C(O)C(F)(F)F.O=C(O)C(F)(F)F", "note": "(configuration not stated)", "Percent Effect": 113.1}, {"smiles": "Cc1cc(C)c2c(N3CCC(C(=O)N4CCOCC4)CC3)ncnc2n1", "Percent Effect": 125.4}, {"smiles": "CCOc1ccc(-c2c(C#N)c(N)nc3c2COCC3)cn1", "Percent Effect": 106.3}, {"smiles": "COCCNC(=O)[C@H]1C[C@@](CC(C)C)(C(=O)O)N(C)[C@H]1c1cccnc1", "Percent Effect": -5.7}, {"smiles": "CCCN1CCC(Cc2noc(-c3cc4cccnc4nc3C)n2)CC1", "Percent Effect": 109.3}, {"smiles": "O=C(CCc1cccc(F)c1F)N1CCN(Cc2ccco2)CC1", "Percent Effect": 9.986}, {"smiles": "CS(=O)(=O)N1CCCCC12CCCN(Cc1nccs1)C2.O=C(O)C(F)(F)F", "note": "(configuration not stated)", "Percent Effect": -3.648}, {"smiles": "COCCN1CCCn2cnc(CNC(=O)N(C)C)c2C1.O=C(O)C(F)(F)F.O=C(O)C(F)(F)F", "Percent Effect": -21.14}, {"smiles": "CN(C(=O)CNc1ccc(C#N)cc1)C1CCN(c2ccccn2)CC1", "Percent Effect": 6.622}, {"smiles": "CC(C)n1ccc(C(=O)N2CCCC(n3cncn3)C2)n1", "note": "(configuration not stated)", "Percent Effect": 105.9}, {"smiles": "CN(C)CCN1CCN(C)C2(CCN(c3nccs3)CC2)C1=O", "Percent Effect": -6.968}, {"smiles": "Cc1cccc(-n2c(C)cc(C(=O)N3CCn4c(C)nnc4C3)c2C)c1", "Percent Effect": 1.537}, {"smiles": "COCc1cc(O)nc(C2CCCN(Cc3cccc(Cl)c3Cl)C2)n1", "note": "(configuration not stated)", "Percent Effect": 101.5}, {"smiles": "C=C(C)COc1ccccc1CNC(CC)c1ccnn1C", "note": "(configuration not stated)", "Percent Effect": -26.14}, {"smiles": "CC(C(=O)NCc1ccnc(OCC(F)(F)F)c1)n1cncn1", "note": "(configuration not stated)", "Percent Effect": 8.582}, {"smiles": "CO[C@H]1COCCN(C(=O)c2ccc(C#N)cc2)C1", "Percent Effect": 6.544}, {"smiles": "COCCN1CCCC2(CCN(Cc3noc(C4CCCC4)n3)C2)C1=O", "note": "(configuration not stated)", "Percent Effect": 5.891}, {"smiles": "Cc1cccc(CN2CCCC(O)(CNCc3ncccc3C)C2=O)c1", "note": "(configuration not stated)", "Percent Effect": 4.315}, {"smiles": "CS(=O)(=O)N1CC2(CCN(c3nccs3)CC2)c2ccccc21", "Percent Effect": 6.686}, {"smiles": "c1cnnc(N2CCCC(NCc3ccc(-n4ccnc4)cc3)C2)c1", "note": "(configuration not stated)", "Percent Effect": 2.731}, {"smiles": "CCC1(O)CCCN(c2nc(C(C)(C)C)nc3c2cnn3C)C1", "note": "(configuration not stated)", "Percent Effect": -1.49}, {"smiles": "Cc1cccc(CN2CCC(N(C)Cc3nnc(C4CC4)n3C)C2)c1", "note": "(configuration not stated)", "Percent Effect": 125.1}, {"smiles": "CC(=O)N1CCC(NC(=O)CN2CCCc3c(F)ccc(C)c32)CC1", "Percent Effect": 96.3}, {"smiles": "COc1ccc(NC(=O)N2CCC3(CC2)NC(=O)CC3C(=O)O)cc1Cl", "note": "(configuration not stated)", "Percent Effect": -5.291}, {"smiles": "CN1CCN(C(=O)[C@H]2C[C@@H]3CCN(c4ncc(F)cn4)C[C@@H]3O2)CC1.O=C(O)C(F)(F)F", "Percent Effect": -9.48}, {"smiles": "Cc1nc(NCc2noc(C3CCCO3)n2)c2sccc2n1", "note": "(configuration not stated)", "Percent Effect": 146.8}, {"smiles": "Cn1nccc1-c1ccc2nc(C3CCN(CC4CC4)CC3)nn2c1.O=C(O)C(F)(F)F.O=C(O)C(F)(F)F", "Percent Effect": 97.48}, {"smiles": "Nc1ncnc2nc(C3CCN(C(=O)Cc4ccc(F)cc4)C3)ccc12", "note": "(configuration not stated)", "Percent Effect": 118.1}, {"smiles": "COC(=O)c1cccc2nc([C@H]3CCN(Cc4ccccc4)C3)oc12", "Percent Effect": -1.952}, {"smiles": "COc1ccc(CN2CCC(CO)(Cc3ccc(Cl)cc3)CC2)c(O)c1", "Percent Effect": -0.5928}, {"smiles": "Cc1noc(COCC(=O)N2CCCC(c3nccs3)C2)n1", "note": "(configuration not stated)", "Percent Effect": -1.591}, {"smiles": "O=C(NCc1cnc2n1CCN(CC1CCOCC1)C2)c1ccno1.O=C(O)C(F)(F)F", "Percent Effect": -43.24}, {"smiles": "CC(C)C(=O)N1CCCC12CCN(C(=O)c1ccno1)C2", "note": "(configuration not stated)", "Percent Effect": -2.946}, {"smiles": "CN(C)[C@H]1COC[C@@H]2CN(Cc3ccc4c(c3)OCO4)C[C@@H]21.O=C(O)C(F)(F)F.O=C(O)C(F)(F)F", "Percent Effect": -0.2221}, {"smiles": "CCN(Cc1ccc2c(c1)OCO2)C(=O)NC(C)Cn1cccn1", "note": "(configuration not stated)", "Percent Effect": 4.631}, {"smiles": "CCCC1c2cccn2CCN1C(=O)Cn1cnc2sc(C)cc2c1=O", "note": "(configuration not stated)", "Percent Effect": 146.6}, {"smiles": "CCN1CCN(C(=O)C(C)N2CCc3cncnc3C2)CC1", "note": "(configuration not stated)", "Percent Effect": 4.565}, {"smiles": "CN(C)C(=O)c1ccc(CNC(=O)NCCN(C)C2CCCC2)cc1", "Percent Effect": 0.2327}, {"smiles": "CN(C)C(=O)N1CCN(Cc2ccc3occc3c2)[C@H]2CS(=O)(=O)C[C@H]21", "Percent Effect": -2.327}, {"smiles": "CCCC(=O)N(C)Cc1nc(N2CCCC2)ncc1-c1ccncc1.Cl", "Percent Effect": 137.6}, {"smiles": "CCOc1c(Br)cc(C2C3=C(COC3=O)Nc3[nH]nc(C)c32)cc1OC", "note": "(configuration not stated)", "Percent Effect": -13.27}, {"smiles": "CCOCCCn1c(NC(=O)c2cnc(C)s2)nc2ccccc21", "Percent Effect": 27.94}, {"smiles": "O=C(Cc1ccc(S(=O)(=O)C(F)F)cc1)N1CCC1", "Percent Effect": -8.484}, {"smiles": "c1cc2c(cc1C[C@@H]1CC[C@H](CN3CCCOCC3)O1)OCO2", "Percent Effect": 5.044}, {"smiles": "N#Cc1cc(F)c(NCCCOCC2CCOC2)c(F)c1", "note": "(configuration not stated)", "Percent Effect": -9.574}, {"smiles": "Cl.Cl.OC(CN1CCN(Cc2cc(F)cc(F)c2)CC1)C1CC1", "note": "(configuration not stated)", "Percent Effect": -3.47}, {"smiles": "Cn1cc(-c2cnc3n2CCC32CCN(S(=O)(=O)C3CC3)CC2)cn1.O=C(O)C(F)(F)F", "Percent Effect": 2.089}, {"smiles": "Cc1noc(CS(=O)(=O)C/C=C/c2ccccc2)n1", "Percent Effect": -7.047}, {"smiles": "CC(=O)N1CC[C@@H]2O[C@H](C(=O)Nc3nc(C)cs3)C[C@@H]21", "Percent Effect": 101}, {"smiles": "Cc1cc(CN(C)C(=O)c2cc(COc3ccccc3)[nH]n2)n[nH]1", "Percent Effect": -16.83}, {"smiles": "CCCn1ccnc1CN1CCCC1c1ccccn1", "note": "(configuration not stated)", "Percent Effect": 6.189}, {"smiles": "CC(c1cccc(O)c1)N(C)S(N)(=O)=O", "note": "(configuration not stated)", "Percent Effect": 16.66}, {"smiles": "Cc1ccc(CNCC2Cn3nnc(-c4cccc(F)c4)c3CO2)o1.O=C(O)C(F)(F)F", "note": "(configuration not stated)", "Percent Effect": -4.594}, {"smiles": "CS(=O)(=O)N1CCC2(CCCN(CCCc3ccccc3)C2=O)C1", "note": "(configuration not stated)", "Percent Effect": 8.67}, {"smiles": "CN(C(=O)COc1ccc(F)cc1)[C@@H]1CC[C@@H](n2ccnc2)[C@@H]1O", "Percent Effect": 128.1}, {"smiles": "CN(C)CCNC(=O)c1ccc(OC2CCN(CC3CC3)CC2)c(Cl)c1", "Percent Effect": 3.166}, {"smiles": "O=C(c1ccsc1)N1CCC2(CCN2Cc2ccc(F)cc2)C1", "note": "(configuration not stated)", "Percent Effect": -0.5147}, {"smiles": "CC(CCc1ccc(O)cc1)NC1CCN(C(=O)C(C)C)CC1", "note": "(configuration not stated)", "Percent Effect": 2.314}, {"smiles": "CNC(=O)c1cccc(CNC(=O)C2CC(=O)N(CCN(C)C)C2)c1", "note": "(configuration not stated)", "Percent Effect": -3.95}, {"smiles": "O=C(NCCCNc1ccc(C(F)(F)F)cn1)c1ccc(F)cc1F", "Percent Effect": 139.7}, {"smiles": "Cc1nc(CN(C)C(=O)C2CCC(=O)N(CCN(C)C)C2)cs1", "note": "(configuration not stated)", "Percent Effect": 7.495}]}]}
